# Source: PubChem BioAssay
# Records with an inconclusive call do not appear. Active and inactive are the calls of the source. Unless noted, cut-off not given; nearly all actives show AC50 up to about 26 µM.
# Assays:
# [1] = viability loss in pontine glioma line – cell-based, SU-DIPG-XVII, MIPE5.0, CellTiter-Glo, qHTS, dose response (AID 1347060); conditions: CellTiter-Glo ATP luminescence;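 on AC50: cells exposed to compound for 48 hours before viability readout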
# [2] = viability loss in pontine glioma line – cell-based, SU-DIPG-XIII, MIPE4.0, CellTiter-Glo, qHTS, dose response (AID 1347061; cut-off not given, nearly all actives have AC50 up to about 37 µM;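 further: cells exposed to compound for 48 hours before readout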); conditions: CellTiter-Glo ATP luminescence
# [3] = viability loss in pontine glioma line – cell-based, JHH-DIPG-1, MIPE4.0, CellTiter-Glo, qHTS, dose response (AID 1347062; cut-off not given, nearly all actives have AC50 up to about 27 µM); conditions: JHH-DIPG-1 viability, CellTiter-Glo ATP luminescence
# [4] = viability loss in pontine glioma line – cell-based, SU-DIPG-IV, MIPE4.0, CellTiter-Glo, qHTS, dose response (AID 1347063; cut-off not given, nearly all actives have AC50 up to about 30 µM;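 further: compound exposure lasted 48 hours before the viability readout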); conditions: CellTiter-Glo ATP luminescence
# [5] = viability loss in pontine glioma line – cell-based, SU-DIPG-XXV, MIPE5.0, CellTiter-Glo, qHTS, dose response (AID 1347065); conditions: CellTiter-Glo ATP luminescence;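 further: cells exposed to compound for 48 hours before ATP readout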
# [6] = growth inhibition of DIPG cells – cell-based, MIPE4.0 library, CellTiter-Glo luminescence, qHTS (AID 1347066; cut-off not given, nearly all actives have AC50 up to about 30 µM;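 further: cells exposed to compound for 48 hours before readout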); conditions: SU-DIPG-VI viability, CellTiter-Glo ATP luminescence
# [7] = JHH-DIPG-1 glioma cell viability, MIPE5.0 library, CellTiter-Glo luminescence, qHTS (AID 1347067); conditions: JHH-DIPG-1 glioma viability, CellTiter-Glo ATP luminescence;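 further: cells exposed to compound for 48 hours before readout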
# [8] = GFP-Q80 aggregate reduction, neuronal-like cells, cell-based, NGF-treated PC12, GFPQ80 (AID 1614); conditions: PC12 NGF-treated GFP-polyQ80 inclusion reduction;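 further: lower means fewer inclusions and 0 means no inclusions at all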
# [9] = blockers of polyQ-driven CASP3 activation – cell-based (AID 1583); conditions: polyglutamine-induced caspase-3 activation, cell assay; stronger effect = higher value;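 tested at 10 µM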
# [10] = target: ATP-dependent translocase ABCB1 (Homo sapiens) (UniProt P08183); experiment: P-glycoprotein substrate transport blockade – cell-based (AID 377; in the data active means fluorescence slope change above about 50%); conditions: MDR1-expressing cells, fluorescent substrate accumulation slope; stronger effect = higher value; concentration not given here
# Chain of ATP-dependent translocase ABCB1 (Homo sapiens) (P08183 whole entry, looked up): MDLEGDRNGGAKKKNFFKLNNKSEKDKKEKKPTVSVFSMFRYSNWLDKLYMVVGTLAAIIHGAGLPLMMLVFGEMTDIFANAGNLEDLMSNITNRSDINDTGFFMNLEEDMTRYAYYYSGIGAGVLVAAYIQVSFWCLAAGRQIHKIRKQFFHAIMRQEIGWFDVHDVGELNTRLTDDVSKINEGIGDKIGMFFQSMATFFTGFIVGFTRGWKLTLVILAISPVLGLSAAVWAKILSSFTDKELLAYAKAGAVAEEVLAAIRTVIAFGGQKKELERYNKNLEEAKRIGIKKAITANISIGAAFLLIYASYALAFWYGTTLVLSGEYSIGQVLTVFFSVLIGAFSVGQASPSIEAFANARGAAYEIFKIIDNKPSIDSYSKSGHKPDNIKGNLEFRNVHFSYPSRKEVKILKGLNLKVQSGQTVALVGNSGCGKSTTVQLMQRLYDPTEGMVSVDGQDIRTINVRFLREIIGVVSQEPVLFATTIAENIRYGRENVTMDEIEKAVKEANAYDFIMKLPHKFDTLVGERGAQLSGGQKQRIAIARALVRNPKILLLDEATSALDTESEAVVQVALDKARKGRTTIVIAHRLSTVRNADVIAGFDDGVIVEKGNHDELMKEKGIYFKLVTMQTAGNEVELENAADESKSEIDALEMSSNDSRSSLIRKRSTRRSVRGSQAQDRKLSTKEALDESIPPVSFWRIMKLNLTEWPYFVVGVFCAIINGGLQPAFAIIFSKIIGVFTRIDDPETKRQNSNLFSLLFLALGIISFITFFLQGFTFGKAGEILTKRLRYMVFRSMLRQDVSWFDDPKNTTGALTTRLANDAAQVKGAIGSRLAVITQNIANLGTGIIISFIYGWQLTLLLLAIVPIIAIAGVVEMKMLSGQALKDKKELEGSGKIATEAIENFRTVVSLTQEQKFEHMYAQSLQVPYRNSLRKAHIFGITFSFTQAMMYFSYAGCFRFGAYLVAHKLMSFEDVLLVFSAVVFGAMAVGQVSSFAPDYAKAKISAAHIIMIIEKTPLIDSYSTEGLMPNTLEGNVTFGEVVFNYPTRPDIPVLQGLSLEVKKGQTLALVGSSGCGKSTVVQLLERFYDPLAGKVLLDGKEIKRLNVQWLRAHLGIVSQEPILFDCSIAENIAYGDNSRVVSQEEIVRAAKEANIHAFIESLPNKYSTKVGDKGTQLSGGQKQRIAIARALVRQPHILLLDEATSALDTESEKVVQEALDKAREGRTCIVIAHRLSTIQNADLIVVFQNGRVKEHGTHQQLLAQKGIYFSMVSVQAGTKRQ
# [11] = growth inhibition of DIPG cells – cell-based, MIPE5.0 library, qHTS (AID 1347068; cut-off not given, nearly all actives have IC50 up to about 30 µM;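 on IC50: cells exposed to compound for 48 hours before viability readout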); conditions: SU-DIPG-XXV viability
# [12] = chitosan synthesis blockers in C. neoformans – flow cytometry, Cibacron Brilliant Red staining (AID 1347148; call rule not given here;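 further: compound exposure lasted three days at 37 degrees C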); conditions: Cryptococcus neoformans chitosan, stronger effect = lower value; at 10 µM unless noted
# [13] = viability loss in pontine glioma line – cell-based, SU-DIPG-XIII, MIPE5.0, CellTiter-Glo, qHTS, dose response (AID 1347064; cut-off not given, nearly all actives have AC50 up to about 23 µM;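 on AC50: cells exposed to compound for 48 hours before the viability read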); conditions: CellTiter-Glo ATP luminescence
# [14] = compounds altering HSF1 focus formation in cells – imaging, Selleck Cancer Library (AID 1347162; in the data active means plate-normalised HSF1 focus index below about 0.46); conditions: human cells, HSF1 nuclear foci imaging, at 10 µM; SSMD: measured here: HSF1 foci SSMD mean; cell count: measured here: cell number; plate-normalised HSF1 focus index: stronger effect = lower value
compound,measurement,setting,value
CCCN1CCO[C@@H]2c3cc(O)ccc3OC[C@H]21,outcome,[1],inactive
same,outcome,[2],inactive
same,outcome,[3],inactive
same,outcome,[4],inactive
same,outcome,[5],inactive
same,outcome,[6],inactive
same,outcome,[7],inactive
CO[C@H]1[C@H](O)[C@@H](O[C@H]2CC[C@]3(C=O)C4CC[C@]5(C)[C@@H](C6=CC(=O)OC6)CC[C@]5(O)C4CC[C@@H]3C2)O[C@@H](C)[C@@H]1O (some centres not stated),inclusion score,[8],0.5
CC1=NN=C(c2ccc(N)cc2)c2cc3c(cc2C1)OCO3,outcome,[3],inactive
same,outcome,[4],inactive
same,outcome,[6],inactive
C[N+](C)(C)CC#CCN1CCCC1=O,inhibition,[9],23.8%
same,inclusion score,[8],2
CN1CCc2cc3c(cc2[C@H]1[C@@H]1OC(=O)c2c1ccc1c2OCO1)OCO3,fluorescence slope change,[10],0.5% (inactive)
same,inhibition,[9],-6.49%
same,inclusion score,[8],1.5
O=C(O)C1=CCCN(CCOC(c2ccc(C(F)(F)F)cc2)c2ccc(C(F)(F)F)cc2)C1,outcome,[1],inactive
same,outcome,[7],inactive
same,outcome,[11],inactive
CC(C)(c1ccc(OCC2CO2)cc1)c1ccc(OCC2CO2)cc1 (configuration not stated),fold fluorescence,[12],8.02 [at 146.9 µM] (inactive)
C[C@H]1CCC/C=C/C2C[C@H](O)C[C@H]2[C@H](O)/C=C/C(=O)O1 (some centres not stated),AC50,[1],0.0661 µM (active)
same,outcome,[2],inactive
same,outcome,[3],inactive
same,outcome,[4],inactive
same,AC50,[13],0.235 µM (active)
same,AC50,[5],0.263 µM (active)
same,outcome,[6],inactive
same,AC50,[7],0.235 µM (active)
same,IC50,[11],0.209 µM (active)
same,fold fluorescence,[12],10.7 [at 178.3 µM] (inactive)
COc1ccc(C(=O)c2c(C)n(CCN3CCOCC3)c3cc(I)ccc23)cc1,AC50,[4],20.9 µM (active)
same,AC50,[13],23.5 µM (active)
same,AC50,[5],16.6 µM (active)
same,AC50,[6],23.5 µM (active)
same,AC50,[7],23.5 µM (active)
O=C1C2CCN(CC2)C1(CO)CO,fold fluorescence,[12],9.13 [at 269.9 µM] (inactive)
CN(C)CCN(C)CCc1ccc(Cl)c(Cl)c1,outcome,[1],inactive
same,outcome,[3],inactive
same,outcome,[4],inactive
same,outcome,[13],inactive
same,outcome,[5],inactive
same,outcome,[6],inactive
same,outcome,[11],inactive
same,SSMD,[14],1.43
same,cell count,[14],7160
same,plate-normalised HSF1 focus index,[14],1.09 (inactive)
Cc1cc(SCc2sc(-c3ccc(C(F)(F)F)c(F)c3)nc2C)ccc1OCC(=O)O,outcome,[1],inactive
same,outcome,[2],inactive
same,outcome,[4],inactive
same,outcome,[13],inactive
same,outcome,[5],inactive
same,outcome,[6],inactive
same,outcome,[11],inactive
CC(=O)N(C)c1cccc(-c2ccnc3c(C(=O)c4cccs4)cnn23)c1,outcome,[3],inactive
same,outcome,[4],inactive
same,outcome,[6],inactive
CC(C)[C@@]1(NC(=O)[C@@H]2C[C@@H]3c4cccc5[nH]cc(c45)C[C@H]3N(C)C2)O[C@@]2(O)[C@@H]3CCCN3C(=O)[C@H](Cc3ccccc3)N2C1=O,fluorescence slope change,[10],195% (active)
